PubChem BioAssay (NCATS)
Several values for one entry are separate records, joined by “and”; a condition that tells them apart may be missing. Equal entries are not always repeated. Records with an inconclusive call do not appear. Unmarked numbers belong to inactive results. Activity calls are given as the source filed them. The call rests on the fitted dose curve; in most records, active means well fitted activation curve with a large enough effect in the signal ratio (not every such curve was filed as active); inconclusive means small, poorly fitted or top-dose-only effect, or a change in a side signal; inactive means flat fitted curve, though single readings scatter; the % refers to the signal ratio.

experiment: qHTS assay for small molecule activators of the p53 signaling pathway (AID 651743); settings: HCT-116 p53RE-bla, beta-lactamase FRET ratio, 16 h; activation: hits give high values; on activation: series mostly up to about 92 µM; % of control where 0% means no effect
Excerpt: National Center for Advancing Translational Sciences [NCATS] NIH Chemical Genomics Center [NCGC] U.S. Environmental Protection Agency [EPA] National Institutes of Environmental Health Sciences [NIEHS] National Toxicology Program [NTP] Assay Overview: p53, a tumor suppressor protein, is activated following cellular insult, including DNA damage and other cellular stresses. The activation of p53 regulates cell fate by inducing DNA repair, cell cycle arrest, apoptosis, or cellular senescence. The activation of p53, therefore, is a good indicator of DNA damage and other cellular stresses. The CellSensor p53RE-bla HCT-116 cell line (Invitrogen) contains a stably integrated beta-lactamase reporter gene under control of the p53 response elements. The activation of the report gene under culture conditions can be detected by fluorescence intensity. This cell line can be used to screen chemicals in a 1536-well plate format and to identify agonists that activate p53 signaling pathway.
Assay Protocol Summary: The p53RE-bla cells were dispensed at 4,000 cells/5 ul/well in 1536-well black wall/clear bottom plates using a Multidrop dispenser. After the assay plates were incubated at a 37 C/5% CO2 incubator for 5 hours, 23 nL of compounds dissolved in DMSO, positive controls or DMSO only was transferred to the assay plate by a pin tool. The plates were incubated at 37 C for 16 hours. After 1 uL of LiveBLAzer B/G FRET substrate was added using a Flying Reagent Dispenser, the plates were incubated at room temperature for 2 hours, and fluorescence intensity was measured by an Envision plate reader.
Potency means the concentration at half of the fitted maximal effect.

| SMILES | activation | Potency |
| --- | --- | --- |
| O=[N+]([O-])/C=C/c1ccccc1 | 10.5% |  |
| CCC/C=N/O | 2.09% |  |
| CCCCCCCCCCCCCl | -1.06% |  |
| CC(C)(COCC1CO1)COCC1CO1 (stereo not given) | 6.6% |  |
| Cc1cccc(C)c1N | 1.32% |  |
| Clc1ccc(C(Cl)(Cl)Cl)cc1Cl | 0.791% |  |
| CC(C)OC(=O)Cc1ccccc1 | -2.84% |  |
| C=CCBr | -2.4% |  |
| CCOP(=S)(OCC)Oc1nc(Cl)c(Cl)cc1Cl | 2.38% [middle of 4 runs] |  |
| CCCCCOC(=O)c1ccccc1C(=O)OCCCCC | -1% and 1.8% |  |
| CCOC(=O)CBr | -2.17% |  |
| CN(C)c1ccccc1 | -3.2% |  |
| O=C(O)C(Br)CBr (stereo not given) | 3.2% |  |
| OC[P+](CO)(CO)CO | 4.85% and 1.14% |  |
| ClC(Br)Br | 6.47% |  |
| ClCC(Cl)CCl | 2.35% and -2.96% |  |
| Nn1cnnc1 | 0.253% |  |
| CN(C)N=O | -2.39% |  |
| Brc1ccc(Oc2ccc(Br)cc2Br)c(Br)c1 | 2.43% |  |
| CC(C)CON=O | -2.37% |  |

| SMILES | activation | Potency |
| --- | --- | --- |
| Nc1cccc(Cl)c1 | -1.95% |  |
| Cc1ccc(N=C=O)cc1N=C=O | -2.11% and -1.5% |  |
| COc1c(C(C)(C)C)cc([N+](=O)[O-])c(C)c1[N+](=O)[O-] | -1.58% |  |
| BrCC(Br)C1CCC(Br)C(Br)C1 (stereo not given) | -5.49% |  |
| CCCCNC(=O)n1c(NC(=O)OC)nc2ccccc21 |  | 14.1 µM (active) |
| Cc1coc2c1CCC(C)C2 (stereo not given) | -2.44% |  |
| CC(=O)CCC(C)=O | 0.727% |  |
| Clc1ccc(Cl)c(Cl)c1 | -3.13% and -3.99% |  |
| Cc1ccc(N)cc1C | -1.62% |  |
| NNC(N)=S | -3.14% |  |
| CCCCOC(C)=O | -4.75% |  |
| Nc1cc(Cl)ccc1O | -1.47% |  |
| CN(C)c1ccc(N(C)C)cc1 | 1.85% |  |
| CN(C)c1ccc(N)cc1 | -3.55% |  |
| O=[N+]([O-])c1ccc(Cl)c(Cl)c1Cl | -2.43% |  |
| Cl/C=C/Cl | -3.7% |  |
| N#CCCC#N | -0.196% |  |
| C=C(C)CCl | -3.39% |  |
| C1CC2OC2CC1C1CO1 (stereo not given) | -4.75% and -3.06% |  |
| S=c1[nH]c2ccccc2[nH]1 | -4.45% |  |
